Measured values as given in PubChem BioAssay (Tox21).
Records with an inconclusive call do not appear. Activity calls are given as the source filed them. Unless noted, the call rests on the fitted dose curve; in most records, active means well fitted curve in the direction sought with a large enough effect in the repeat runs; inconclusive means weak or mixed curves; inactive means no such curve, though single readings can be large; an effect the other way counts as inactive or inconclusive.

Experiments:
[1] = qHTS assay to identify small molecule antagonists of the estrogen related receptor (ERR) signaling pathway from Tox21 library - cell viability counter screen (AID 1224834); further: nearly all actives have a fitted effect of over 30% in size
Procedure, shortened: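 Seeded ERR cells were rested 6 h at 37 C/5% CO2 before compounds, positive and negative controls or DMSO were added. Incubation continued for 17.5 h, and viability was then quantified by CellTiter-Fluor fluorescence.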

[2] = molecular target: Luciferin 4-monooxygenase (Photinus pyralis) (UniProt P08659); assay: qHTS assay to identify small molecule inhibitors of firefly luciferase (AID 1224835); further: series mostly up to about 120 µM; nearly all actives have a fitted effect of over 25% in size
Luciferin 4-monooxygenase (Photinus pyralis), sequence (P08659 whole entry, looked up): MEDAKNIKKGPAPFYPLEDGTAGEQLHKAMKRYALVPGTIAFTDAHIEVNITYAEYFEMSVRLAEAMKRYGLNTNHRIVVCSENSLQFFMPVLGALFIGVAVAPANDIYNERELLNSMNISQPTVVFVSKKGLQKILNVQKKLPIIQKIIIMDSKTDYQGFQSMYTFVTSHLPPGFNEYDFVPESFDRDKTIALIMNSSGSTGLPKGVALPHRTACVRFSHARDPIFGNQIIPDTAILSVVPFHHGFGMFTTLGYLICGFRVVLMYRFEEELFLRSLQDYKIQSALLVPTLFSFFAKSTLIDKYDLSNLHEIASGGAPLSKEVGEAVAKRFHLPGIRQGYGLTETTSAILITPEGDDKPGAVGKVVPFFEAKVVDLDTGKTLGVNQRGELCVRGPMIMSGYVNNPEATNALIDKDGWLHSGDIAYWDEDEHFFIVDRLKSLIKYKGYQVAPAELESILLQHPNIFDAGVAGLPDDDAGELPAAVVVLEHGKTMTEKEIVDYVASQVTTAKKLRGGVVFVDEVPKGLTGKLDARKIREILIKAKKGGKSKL
Procedure, shortened: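 Biochemical qHTS: compounds run as interplate titrations against purified firefly enzyme, with D-luciferin and ATP each at its KM concentration. Light output recorded by CCD imaging.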

[3] = qHTS assay to identify small molecule agonists of the constitutive androstane receptor (CAR) signaling pathway - cell viability counter screen (AID 1224836); further: series mostly up to about 92 µM; nearly all actives have a fitted effect of over 45% in size
Procedure, shortened: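 Counter screen multiplexed with the CAR reporter readout: HepG2 cells co-transfected with hCAR and the CYP2B6-2.2kb construct receive a 15-concentration compound series and 0.75 uM PK11195 (final), then CellTiter-Fluor fluorescence is read after 23 h.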

[4] = qHTS assay to identify small molecule antagonists of the constitutive androstane receptor (CAR) signaling pathway - cell viability counter screen (AID 1224837); further: series mostly up to about 92 µM; nearly all actives have a fitted effect of over 45% in size
Procedure, shortened: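 To flag cytotoxic false antagonists, HepG2 hCAR/CYP2B6-2.2kb cells were treated 23 hr with 15-concentration compound series and 50 nM CITCO at 37 C/5% CO2; CellTiter-Fluor fluorescence was the measured end point.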

[5] = molecular target: Nuclear receptor subfamily 1 group I member 3 (Homo sapiens) (UniProt Q14994); assay: qHTS assay to identify small molecule antagonists of the constitutive androstane receptor (CAR) signaling pathway (AID 1224838);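 further: HepG2 cells stably expressing hCAR with CYP2B6 luciferase reporter stimulated by CITCO; nearly all actives have a fitted effect of over 40% in size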
Nuclear receptor subfamily 1 group I member 3 (Homo sapiens), sequence (Q14994 whole entry, looked up): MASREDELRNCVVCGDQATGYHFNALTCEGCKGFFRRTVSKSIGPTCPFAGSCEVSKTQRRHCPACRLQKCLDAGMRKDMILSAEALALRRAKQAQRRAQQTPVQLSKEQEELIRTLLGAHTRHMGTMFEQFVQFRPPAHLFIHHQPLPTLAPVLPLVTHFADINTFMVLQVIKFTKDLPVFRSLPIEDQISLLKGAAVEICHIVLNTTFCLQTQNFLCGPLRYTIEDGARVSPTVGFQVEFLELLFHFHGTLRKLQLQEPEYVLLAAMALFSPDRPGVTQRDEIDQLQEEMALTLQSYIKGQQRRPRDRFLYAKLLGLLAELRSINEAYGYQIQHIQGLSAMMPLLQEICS
Procedure, shortened: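 Human hepatoma HepG2 cells expressing hCAR and a CYP2B6 promoter (2.2 kb) luciferase construct; compound titration (15 points) with 50 nM CITCO final, 24 h at 37 C/5% CO2; luminescence via ONE-Glo after 30 min at room temperature.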

[6] = molecular target: Nuclear receptor subfamily 1 group I member 3 (Homo sapiens) (UniProt Q14994); assay: qHTS assay to identify small molecule agonists of the constitutive androstane receptor (CAR) signaling pathway (AID 1224839); further: series mostly up to about 92 µM; nearly all actives have a fitted effect of over 15% in size
Procedure, shortened: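 A 15-concentration quantitative screen uses HepG2 cells co-transfected stably with human CAR and CYP2B6-2.2kb reporter. Treatment lasts 24 h with 0.75 uM PK11195 final present; ONE-Glo luminescence is the signal.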

[7] = qHTS assay to identify small molecule antagonists of the estrogen related receptor signaling pathway with the pleiotropic PPARgamma coactivator (PGC) from Tox21 10K library - cell viability counter screen (AID 1224840; active means well fitted cell-killing curve with a large enough effect in the repeat runs, not every such curve was filed as active; further: nearly all actives have a fitted effect of over 40% in size)
Procedure, shortened: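 Seeded PGC/ERR cells (2,000/well, 6 h, 37 C/5% CO2) get compound by pin tool; 17.5 h incubation at 37 C; CellTiter-Fluor added, 30 min, fluorescence measured.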

[8] = qHTS assay to identify small molecule antagonists of the estrogen related receptor signaling pathway with the pleiotropic PPARgamma coactivator (PGC) from Tox21 10K library (AID 1224841; call rule not given here; further: series mostly up to about 92 µM; actives are mostly falling curves and most rising ones were filed inactive; nearly all actives have a fitted effect of over 50% in size)
Procedure, shortened: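 Test chemicals dissolved in DMSO were applied to pre-incubated (6 h) PGC/ERR cells at 2,000 cells/well for an 18 h, 37 C treatment; reporter luminescence was then read using One-Glo.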

[9] = qHTS assay to identify small molecule agonists of the estrogen related receptor signaling pathway with the pleiotropic PPARgamma coactivator (PGC) from Tox21 10K library (AID 1224842); further: nearly all actives have a fitted effect of over 15% in size
Procedure, shortened: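 PGC/ERR reporter cell line, 2,000 cells per well, incubated 6 h at 37 C before 23 nL compound in DMSO was added. After 18 h at 37 C, One-Glo luminescence read following 30 min at room temperature.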

[10] = molecular target: Thyrotropin receptor (Homo sapiens) (UniProt P16473); assay: qHTS assay to identify small molecule agonists of the thyroid stimulating hormone receptor (TSHR) signaling pathway (AID 1224843; calls by dose curve; further: nearly all actives have a fitted effect of over 45% in size)
Thyrotropin receptor (Homo sapiens), sequence (P16473 whole entry, looked up): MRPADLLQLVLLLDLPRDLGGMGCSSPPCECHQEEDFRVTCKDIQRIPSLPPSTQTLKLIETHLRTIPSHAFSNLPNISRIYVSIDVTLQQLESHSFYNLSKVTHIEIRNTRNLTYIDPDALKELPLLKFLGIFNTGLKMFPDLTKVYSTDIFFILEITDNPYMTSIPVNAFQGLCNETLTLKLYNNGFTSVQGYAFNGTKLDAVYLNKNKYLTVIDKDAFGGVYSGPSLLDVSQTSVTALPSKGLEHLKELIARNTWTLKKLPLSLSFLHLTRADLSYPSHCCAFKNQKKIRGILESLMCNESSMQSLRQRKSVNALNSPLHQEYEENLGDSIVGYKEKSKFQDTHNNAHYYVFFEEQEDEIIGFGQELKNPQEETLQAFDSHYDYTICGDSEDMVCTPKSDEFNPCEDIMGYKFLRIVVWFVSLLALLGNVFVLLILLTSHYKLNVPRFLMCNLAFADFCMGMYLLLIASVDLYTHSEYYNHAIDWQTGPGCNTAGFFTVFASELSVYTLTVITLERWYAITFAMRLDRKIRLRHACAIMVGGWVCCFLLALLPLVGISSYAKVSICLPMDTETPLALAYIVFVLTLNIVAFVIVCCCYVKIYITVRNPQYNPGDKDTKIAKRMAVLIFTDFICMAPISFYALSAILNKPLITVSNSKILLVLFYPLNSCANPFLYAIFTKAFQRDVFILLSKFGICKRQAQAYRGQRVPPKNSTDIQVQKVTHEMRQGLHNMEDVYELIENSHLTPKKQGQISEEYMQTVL
Procedure, shortened: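 Agonist-mode screen: TSHR HEK293 cells received test chemicals for half an hour at room temperature, then HTRF cAMP detection reagents for one hour prior to fluorescence measurement. Each chemical ran as a 15-concentration series, triplicated.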

Measured: Potency

O=C(CCCN1CCN(c2ccccn2)CC1)c1ccc(F)cc1
inactive: all assays above

CC(C)(O)C(=O)c1ccccc1
inactive: all assays above

COC(C)(C)CCCC(C)CC=O (configuration not stated)
inactive: all assays above

CC(C)NCCCC1(C(N)=O)c2ccccc2-c2ccccc21
inactive: all assays above

ClC(Cl)(Br)Br
inactive: all assays above

Nc1ccccc1S(=O)(=O)O
inactive: all assays above

O=C[C@H](O)[C@@H](O)[C@H](O)[C@H](O)CO
not listed: [9]
inactive: all other assays above

CC(C)NC(=O)NC(C)C
not listed: [9]
inactive: all other assays above

FC1(F)C(F)(F)C(F)(F)C2(F)C(F)(F)C(F)(F)C(F)(F)C(F)(F)C2(F)C1(F)F (configuration not stated)
inactive: all assays above

COc1c(N2C[C@@H]3CCCN[C@@H]3C2)c(F)cc2c(=O)c(C(=O)O)cn(C3CC3)c12
inactive: all assays above

Cn1cc(S(C)=O)c(=O)c2ccc(F)cc21 (configuration not stated)
not listed: [9]
inactive: all other assays above

COCCc1ccc(OCC(O)CNC(C)C)cc1 (configuration not stated)
inactive: all assays above

CC1(C)C(O)C(C)(C)C1O (configuration not stated)
not listed: [9]
inactive: all other assays above

CC/C=C\CC/C=C/C(OCC)OCC
inactive: all assays above

CO/N=C(/C(=O)N[C@@H]1C(=O)N2C(C(=O)OCOC(=O)C(C)(C)C)=C(C)CS[C@H]12)c1csc(N)n1
inactive: all assays above

CN1CCCC1
inactive: all assays above

O=S(O)CO
not listed: [9]
inactive: all other assays above

CCCCCCCCCCCC
inactive: all assays above

CCO[Si](CCC1CCC2OC2C1)(OCC)OCC (configuration not stated)
not listed: [9]
inactive: all other assays above

NC(=O)c1ccc([N+](=O)[O-])cc1
not listed: [9]
inactive: all other assays above

CC/C=C\CCOC(C)=O
not listed: [9]
inactive: all other assays above

Cc1c(NC(C)C)c(=O)n(-c2ccccc2)n1C
inactive: all assays above
